ALR inh: inhibitors of human ALR sulfhydryl oxidase, primary screen, biochemical, H2O2 detection, HRP-luminol luminescence, single point; FAD-linked sulfhydryl oxidase ALR (Homo sapiens), P55789; purified ALR, DTT oxidation; inhibition, % (test concentration not listed); 290,000 tested, 3.8% active;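 active = mean replicate inhibition above about 79%, with every replicate also reaching it, limit read from the data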
Target sequence (P55789 whole entry, looked up): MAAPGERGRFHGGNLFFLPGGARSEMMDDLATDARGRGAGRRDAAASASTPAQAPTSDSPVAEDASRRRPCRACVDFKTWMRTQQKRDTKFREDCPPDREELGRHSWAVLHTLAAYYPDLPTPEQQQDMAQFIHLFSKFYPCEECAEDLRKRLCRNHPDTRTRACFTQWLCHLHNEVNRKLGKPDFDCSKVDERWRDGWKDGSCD
Rtt109 HAT inh: inhibitors of C. albicans Rtt109/Vps75 HAT, primary screen, biochemical, ThioGlo CoA-SH fluorescence, plate reader; inhibition, % at 34.9 µM; 330,000 tested, 0.16% active; Histone acetyltransferase RTT109 (Candida albicans (strain SC5314 / ATCC MYA-2876)), …; purified Rtt109/Vps75, 4 h;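 active = inhibition of at least 50% in every replicate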
Target sequence (Q5AAJ8 whole entry, looked up): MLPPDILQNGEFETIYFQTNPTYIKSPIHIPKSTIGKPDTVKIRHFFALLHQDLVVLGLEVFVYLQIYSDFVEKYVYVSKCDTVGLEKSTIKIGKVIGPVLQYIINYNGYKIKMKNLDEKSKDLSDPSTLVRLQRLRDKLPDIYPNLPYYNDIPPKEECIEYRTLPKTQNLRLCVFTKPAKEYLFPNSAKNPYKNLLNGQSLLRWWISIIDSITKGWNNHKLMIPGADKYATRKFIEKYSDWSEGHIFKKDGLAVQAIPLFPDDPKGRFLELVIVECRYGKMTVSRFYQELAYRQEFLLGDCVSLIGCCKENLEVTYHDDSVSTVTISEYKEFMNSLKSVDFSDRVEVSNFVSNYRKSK
rCAG RNA binder: binders of r(CAG) RNA repeats, primary screen, biochemical, fluorescence; r(CAG) RNA repeat, TO-PRO-1 dye displacement fluorescence; inhibition, % at 3 µM; 370,000 tested, 1.3% active; AID 651821, 2012;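 active = inhibition above the plate cutoff, the mean of all test compounds on that plate plus 3 SD, cut at about 35% in these data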;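 note: higher means more dye released from RNA so lower well fluorescence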
LANA-H2B inh: blockers of LANA interaction with H2A/H2B – biochemical, FP readout, HTS, primary screen. inhibition, % (test concentration not listed). AID 2629, 2010. cell-free LANA-H2A/H2B peptide, fluorescence polarization. 320,000 tested, 0.6% active. Protein LANA1 (Human herpesvirus 8 type P (isolate GK18)), Q9QR71; in the data active = inhibition mostly above about 10%, no sharp cut-off; inactive = mostly below about 6.7%
PRMT1 inh: PRMT1 methyltransferase inhibitors, primary screen, biochemical, fluorescence polarization; Protein arginine N-methyltransferase 1 (Homo sapiens), Q99873; recombinant PRMT1, activity-based probe fluorescence polarization; inhibition, % at 2.79 µM; 370,000 tested, 1.3% active; AID 652257, 2013;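 active = inhibition above about 21% made by adding two undisclosed values, limit read from the data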
ABHD5-PLIN5 inh: ABHD5-PLIN5 interaction inhibitors, primary screen, cell lysate, split luciferase complementation, luminescence; Split G. princeps luciferase complementation, 4 h; 360,000 tested, 0.78% active; AID 602281, 2012; inhibition, % at 4 µM; Perilipin-5 (Homo sapiens) + 1-acylglycerol-3-phosphate O-acyltransferase ABHD5 (Homo …;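 active = inhibition above the mean inhibition across every tested compound plus 3 SD, cut at about 22% in these data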
Hits are given with their value; n = inactive; u = inconclusive; x = no result given; ! = a repeat was not active. An excerpt weighted towards active compounds, which were near 5.9% of everything screened.

SMILES	ALR inh	Rtt109 HAT inh	rCAG RNA binder	LANA-H2B inh	PRMT1 inh	ABHD5-PLIN5 inh
O=C(O)CCCCCn1c(SCC(=O)c2ccc(O)c(O)c2)nc2ccsc2c1=O	99	n	n	n	24	n
CC(COc1ccccc1C#N)CN1CCC(C(O)(c2ccccc2)c2ccccc2)CC1 (stereo not given)	x	x	n	x	n	x
O=C(c1cc(Cl)ccc1F)N1CCCC(Nc2ccc3c(c2)OCCO3)C1 (stereo not given)	97.1	n	n	n	n	n
COc1ccccc1NC(=O)CSc1nncn1-c1ccccc1	98	n	n	n	n	n
CS(=O)(=O)N1CCN(C(=O)c2cc(-c3ccccc3)nc3ccccc23)CC1	n	n	n	9.7	n	n
COc1c(C)cc(C(O)c2ncc(-c3ccccc3)[nH]2)cc1C (stereo not given)	x	x	n	x	n	n
Cc1ccc(N(C(=O)c2cccs2)C2C=CS(=O)(=O)C2)cc1 (stereo not given)	95.7	n	n	n	n	n
CCCCC(=O)Nc1ccc(NCc2ccc(C)s2)cc1	97	n	n	n	n	n
Cc1ccc(C(C)C)c(OCc2nn(CC(=O)c3ccc(Cl)cc3)c3[n+]2CCCCC3)c1	x	u	n	n	n	n
COc1ccccc1-c1nc(C(=O)NCC2CCCO2)cc2c1[nH]c1ccccc12 (stereo not given)	98.2	n	x	n	x	n
CCC(NC(=S)NC1CCCCC1)c1ccc(C)cc1 (stereo not given)	n	n	x	n	x	n
COc1ccc(-n2c(/C=C3\C(=O)N(C)c4ccccc43)nc3ccccc3c2=O)cc1	97.1	n	n	n	n	n
CC1(C(=O)NS(=O)(=O)Cc2cccc(Cl)c2)CCN1C(=O)C1(c2ccc(Cl)cc2)CCC1 (stereo not given)	x	x	n	x	n	n
O=C(c1ccc(N2CCOCC2)c([N+](=O)[O-])c1)N1CCCCC1	n	n	n	n	n	n
O=C(CCC1N=C2c3ccccc3N=C(SCc3ccccc3Cl)N2C1=O)NCc1ccco1 (stereo not given)	99.3	n	n	n	n	n
CC(C)c1nc2ccc(Br)cn2c1NC1CCCC1	98.8	n	n	n	n	n
CCOc1ccc(/C=C2\CCCc3c2nc2ccccc2c3C(=O)O)cc1OC	n	n	x	121	x	n
CCCCCCCCCCCCCCCC[n+]1cccc(C(=O)N(CC)CC)c1	n	74.0!	n	n	n	45.2!
COc1cccc(NC(=S)NNC(=O)CCn2cc([N+](=O)[O-])cn2)c1	83.2	n	n	n	n	n
COc1ccc(CC(=O)Nc2ccccc2N2CCCC2)cc1OC	98	n	n	n	n	n
Clc1ccc(OCCN2CCCCC2)cc1Cl	n	n	n	n	n	n
COCCN(CCOC)C(=O)[C@H](CCc1ccccc1)NC(=O)[C@H]1O[C@@H](n2cnc3c(N)ncnc32)[C@H](O)[C@@H]1O	x	x	n	x	n	x
O=C1Nc2ccccc2C1=Nc1ccc(F)cc1	x	n	x	n	x	n
CC12CN3CC(C)(CN(C1)C3c1ccc(Cl)cc1Cl)C2O (stereo not given)	n	n	n	n	n	n
COc1ccc(Cl)cc1NC(=O)C/C(C)=N/NC(=O)C(=O)NCc1ccccc1	x	n	n	15	n	n
SMILES	ALR inh	Rtt109 HAT inh	rCAG RNA binder	LANA-H2B inh	PRMT1 inh	ABHD5-PLIN5 inh
COc1ccc(NC(=O)Nc2ccccc2C(=O)N2CCCC2)cc1OC	x	x	n	x	n	x
C/C(=N\NC(=O)CN1CCN(S(=O)(=O)c2ccc(C)cc2)CC1)c1ccc(O)cc1	99	n	n	n	n	n
CCOC(=O)NC1CCc2cc(OC)c(OC)c(OC)c2-c2ccc(OC)c(=O)cc21 (stereo not given)	x	n	n	x	n	n
CCOC(=O)c1[nH]c2ccc(C)cc2c1N=CN(CC)CC	98.9	n	n	n	n	n
CCc1cc(=O)[nH]c(-n2[nH]c(-c3ccccc3)cc2=O)n1	n	n	n	n	n	n
CCCC[C@@H]1C=C(C(=O)O)[C@H](c2ccc(C)cc2)N1S(=O)(=O)c1ccc(C)cc1	x	n	n	n	n	n
COc1ccc(S[C@]2(C(=O)N3CCN(c4ncccn4)CC3)CC(=O)N(S(=O)(=O)c3ccc(F)cc3)[C@@H]2c2ccc(OC)cc2)cc1	x	x	n	x	n	x
CCCCCCNC(=O)C1CSCCS(=O)(=O)N1Cc1ccc(C)cc1 (stereo not given)	x	x	n	x	n	x
CCOC(=O)c1c(NC(=O)CCS(=O)(=O)c2ccccc2)sc2c1CCN(C)C2	n	n	n	53	n	n
N[C@H](C(=O)N1CCC[C@@H]1C(=O)N1CCC2CCN(S(=O)(=O)c3ccccc3)CC21)c1ccccc1 (stereo not given in full)	x	x	n	x	n	x
O=C(Nc1ccc(Oc2cccnc2)cc1)C1CCN(Cc2ccc(F)cc2)CC1	n	n	n	n	n	n
Nc1ccc2nc(SCC(=O)N3CCN(c4ccccc4)CC3)sc2c1	x	n	n	n	n	n
Cc1c(C(=O)NNc2c(Cl)cccc2Cl)n(C)oc1=O	97.8	n	n	n	n	n
O=C(Cn1ccc(=O)[nH]c1=O)c1ccc([N+](=O)[O-])o1	x	x	n	x	n	n
Cc1ccc(Cn2c(=O)n(Cc3ccc(C(=O)NCC4COC4)cc3)c(=O)c3ccccc32)cc1	x	x	n	x	n	x
Cc1ccc(-n2c(C)csc2=N)cc1	n	n	n	n	n	n
COC(=O)C1CCN(C(=O)c2ccc(Cl)c(S(=O)(=O)NCc3cccnc3)c2)CC1	n	n	n	43.3	n	n
NNC(=O)c1cc(O)c(O)c(O)c1	98.6	n	n	n	n	n
Cc1csc(/C(=N/OC(=O)c2ccco2)C(N)=O)n1	97	n	n	n	n	n
COC(=O)[C@H](C)NC(=O)[C@@H]1CCCN1C(=O)CNP(=O)(OCc1ccccc1)OCc1ccccc1	x	x	x	x	n	x
CCC(c1nc2ccccc2[nH]1)N(C(=O)C1=NNC(=O)CC1)c1ccccc1 (stereo not given)	x	x	n	x	n	n
CN1C(=O)C(O)(CC(=O)/C=C/c2ccco2)c2ccccc21 (stereo not given)	n	n	n	n	n	n
Nc1ccc2nc(N3CCOCC3)sc2c1	99.3	n	n	n	n	n
CCN(CC)c1ccc(NC(=O)CN(C)Cc2cccs2)cc1	99	n	n	n	n	n
COc1ccc(NCc2ccc([N+](=O)[O-])s2)c(OC)c1	98	n	n	n	n	n
C=CCc1c(C)nc(C)nc1N/N=C/c1ccc(N(C)C)cc1	98.8	n	n	n	n	n
COc1cccc(C=C(C#N)C(=O)c2ccccc2)c1	x	x	n	x	n	n
CCCCn1nnnc1C1(C)CCC(=O)N1CCc1ccccc1F (stereo not given)	x	x	n	x	n	n

High-throughput results (PubChem BioAssay)
